Assay outcomes (PubChem)
In the library only some 3.9% were active in any assay of this set; here they are far more common.
TGFb SMAD3 inh – qHTS for Inhibitors of TGF-b; HepG2 CAGA-GFP TGF-b/SMAD3 reporter, GFP fluorescence, 18 h; TGF-beta stimulated, 500 pg/mL final; Potency, µM (top dose mostly 46.1 µM), inactives show top-dose activity, negative = inhibition, hits mostly inhibitors; actives 1.2% (n = 410,000); further: on the % scale 0 is the no-effect control and ±100 the full control effect; nearly all actives have a fitted effect of over 65% in size
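HEPG2 CAGA-GFP cells (1000/well, DMEM with 1% FBS) were pre-incubated 2 h at 37 degrees C, given compound by pin tool, then stimulated with TGF-beta at 500 pg/mL final for 18 h before per-cell GFP fluorescence imaging.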
HepG2 viability – qHTS for Inhibitors of TGF-b: Cytotox Counterscreen. actives 0.76% (n = 410,000). Potency, µM (top dose mostly 46.1 µM), inactives show at the top dose activity change, negative = cytotoxicity, hits mostly cytotoxic. HepG2 CAGA-GFP viability, ATP luminescence, 18 h. AID 588856, 2011
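CellTiter-Glo luminescence gave cytotoxicity after 18 hours at 37 degrees C. The cells were HepG2 CAGA-GFP in 1% FBS DMEM, stimulated with 500 pg/mL TGF-beta after compound addition. %Activity was normalised to no-cell wells (complete cell-killing) and DMSO (no toxicity), and curves were fitted and classified.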
HT1080-NT tox – qHTS for induction of synthetic lethality in tumor cells producing 2HG: qHTS for the HT-1080-NT fibrosarcoma cell line; HT-1080-NT fibrosarcoma viability, CellTiter-Glo ATP luminescence, 48 h; Potency, µM (top dose mostly 46.1 µM), inactives show top-dose activity, negative = less viability, hits mostly cytotoxic; actives 1.6% (n = 360,000);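 further: NT is the 2HG producing partner of a matched IDH1 knockdown line; 0% = DMSO-treated cells and -100% = media-only wells without cells; nearly all actives have a fitted effect of over 55% in size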
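750 cells/well, RPMI + 5% FBS; 2 h settle, compound pin-transfer, 48 h at 37 degrees C. CellTiter-Glo 10 min RT, luminescence. Normalized to DMSO and media-only wells.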
ATXN2 expr inh – Primary qHTS for Inhibitors of ATXN expression; Potency, µM (top dose mostly 57 µM), for the others: top-dose activity change, negative = inhibition, usual class: inhibitors; actives 0.72% (n = 360,000); AID 1745845, 2022; HEK-293 ATXN2-luciferase reporter, luminescence, 24 h; further: on the % scale 0 is the no-effect control and ±100 the full control effect; nearly all actives have a fitted effect of over 55% in size
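qHTS (up to 57 uM final) was run with 24 h compound exposure of reporter cells at 37 °C. Each well was multiplexed: SteadyGlo luminescence measured ATXN2-luciferase expression after a fluorogenic Gly-Phe-AFC viability readout (25 uM final).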
ATXN viability – Viability Counterscreen for Primary qHTS for Inhibitors of ATXN expression. S2 cells (HEK-293 line with an ATXN2-luciferase reporter) viability, CellTiter-Fluor protease fluorescence, 24 h. Potency, µM (doses to about 56.7 µM), actives largely listed as cytotoxic. actives 0.49% (n = 400,000). AID 651635, 2014; further: nearly all actives have a fitted effect of over 40% in size
HT1080 IDH1KD tx – qHTS for induction of synthetic lethality in tumor cells producing 2HG: qHTS for the HT-1080-IDH1KD cell line; actives 2% (n = 360,000); Potency, µM (series often up to 46.1 µM), for inactives: at the top dose activity, negative = toxicity, actives largely listed as cytotoxic; HT-1080 IDH1 knockdown viability, ATP luminescence, 48 h;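 further: 0% = DMSO wells and -100% = cell-free medium wells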
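Luminescent ATP read-out (CellTiter-Glo, 10 min at room temperature) after 48 h compound exposure at 37 °C gave viability of IDH1-knockdown HT-1080 cells. Activity was normalised to DMSO and cell-free wells, then fitted as concentration-response curves.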
Active calls of the source: *; i = inactive; ? = inconclusive; / = no result shown. The call rests on the fitted dose curve; in most records, active means well fitted curve in the direction sought with a large enough effect; inconclusive means small, poorly fitted or top-dose-only effect, or another doubt; inactive means no such curve, though single readings can be large; an effect the other way counts as inactive or inconclusive. Potency means the concentration at half of the fitted maximal effect.

SMILES	TGFb SMAD3 inh	HepG2 viability	HT1080-NT tox	ATXN2 expr inh	ATXN viability	HT1080 IDH1KD tx
N#CC(C#N)=C1C(=O)N(CCN2CCCCC2)c2ccccc21	1%	-39%	1%	-20%	?	-4%
CN(C)CCCNc1c2ccccc2nc2ccccc12	?	9%	4.1µM*	?	?	5.2µM*
Cc1ccccc1Oc1cc(-n2ncc(Cl)c(Cl)c2=O)ncn1	4µM*	7.1µM*	13µM*	7.9µM*	7.9µM*	7.3µM*
CCCC(=O)O[C@]1(C(=O)CC)CC[C@H]2[C@@H]3CCC4=CC(=O)CC[C@]4(C)[C@H]3[C@@H](O)C[C@@]21C	/	/	/	-18%	i	/
CCCCN(Cc1ccccc1)C(=O)c1oc(=O)c2ccccc2c1-c1ccc(C)cc1	?	-27%	/	-2%	i	/
N=c1sccn1CC(=O)N1N=C(c2ccc(Cl)cc2)CC1c1ccco1 (configuration not stated)	?	-23%	33µM*	-31%	i	?
Cc1nnsc1C(=O)Oc1ccc(C#N)cc1	9%	-11%	/	2%	i	/
CSc1cccc(NC(=O)Cn2c3ncccc3c(=O)n2-c2ccc(C)cc2)c1	-4%	-23%	/	-14%	i	/
COC(=O)CC1C(=O)NCCN1C(=O)CN1Cc2ccccc2OC(c2ccccc2)C1 (configuration not stated)	/	/	/	/	i	/
COc1ccc(-c2nnc(Sc3nc4ccccc4o3)c3ccccc23)cc1	13µM*	13µM*	?	-3%	i	?
Cc1c(C(=O)N2CCC(Cc3ccccc3)CC2)sc2ncnc(NCc3ccccn3)c12	/	/	/	/	i	/
Cc1nn(CCCC(=O)NCc2ccccc2)c(=O)c2c1sc1ccccc12	/	0%	/	/	/	/
CC(=O)C(=Cc1ccc(Cl)cc1)C(=O)c1ccccc1	?	-64%	?	?	28µM*	?
COCCCNc1ncnc2sc(C(=O)N3CCOCC3)c(C)c12	/	/	/	/	i	/
CC(=O)c1ccc(F)c(-c2cc(C)cc3c2OC(CNC(=O)c2cccnc2)C3)c1 (configuration not stated)	/	/	/	/	i	/
COc1cc(/C=C/C(=O)O)ccc1O	-3%	-5%	-1%	-1%	i	5%
CCOC(=O)c1sc(NC(=O)CC(C)c2ccccc2)nc1C (configuration not stated)	-5%	2%	?	-19%	i	9.2µM*
CCc1nc(Nc2ccccc2O)c2oc3ccccc3c2n1	5%	4%	20%	-11%	i	27%
Cc1ncc2c(c1CNC(=O)c1ccc3c(c1)OCO3)CCN(C(=O)c1csc3c1CCCC3)C2	/	/	/	/	i	/
COc1ccc(-c2cc(C(F)(F)F)nc(S(C)(=O)=O)n2)cc1	3.5µM*	-101%	18µM*	?	18µM*	?
CSc1cccc(NC(=O)C2CCN(S(=O)(=O)c3ccc4c(c3)CCCN4C(=O)C3CCC3)CC2)c1	10%	-12%	/	-22%	i	/
Cc1oc(-c2ccc(-c3ccccc3)cc2)nc1CN(CCO)C(C)C	-15%	-23%	?	34%	i	23µM*
COc1ccc(-n2c(CNC(=O)c3cccc(OC)c3OC)nnc2SC)cc1	/	/	/	/	i	/
CCOc1ccc(N(CC(=O)Nc2ccccc2C)S(=O)(=O)c2c(C)noc2C)cc1	?	4%	4.6µM*	-13%	i	3.7µM*
CCC(=O)Nc1nc(C)c(-c2csc(Nc3cccc(O)c3)n2)s1	?	-54%	?	/	?	0.46µM*
SMILES	TGFb SMAD3 inh	HepG2 viability	HT1080-NT tox	ATXN2 expr inh	ATXN viability	HT1080 IDH1KD tx
C[C@H](NC(=O)c1sccc1OCc1ccc(Cl)cc1)c1ccccc1	/	/	/	22µM*	/	/
CC(=O)N1N=C(c2ccc(Cl)cc2)CC1c1ccc([N+](=O)[O-])cc1 (configuration not stated)	-2%	1%	1%	4%	i	6%
Cc1occc1C(=O)N/N=C/c1ccc(N(C)C)cc1	-2%	i	?	0%	i	23µM*
NC(=O)CC(NC(=O)Cc1ccc(Br)cc1)c1ccc(NC2CCCC2)c([N+](=O)[O-])c1 (configuration not stated)	14%	4%	-1%	8.9µM*	?	-1%
C#CCN1C=CC(=O)[C@@H](OC(=O)Nc2ccccc2Br)[C@H]1c1ccccc1Br	?	-33%	6%	-5%	i	3%
Cc1ccc(NC(=O)Cn2nc(C)n3cccc3c2=O)c(C)c1	16%	0%	/	/	/	/
Oc1cc(NCCc2cccnc2)cc2cccnc12	?	11µM*	/	40µM*	?	/
COc1cccc(C(C)(O)c2nc(-c3cc4ccccc4o3)cs2)c1 (configuration not stated)	8.9µM*	-80%	?	4%	i	?
O=C(C#Cc1ccccc1)c1ccco1	3.2µM*	11µM*	12µM*	?	?	6.5µM*
